This assay concerns the target Acyl-homoserine lactone acylase PvdQ (Pseudomonas aeruginosa (strain ATCC 15692 / DSM 22644 / CIP 104116 / JCM 14847 / LMG 12228 / 1C / PRS 101 / PAO1)) (UniProt Q9I194). Nature of the assay: P. aeruginosa PvdQ acylase inhibitors, dose response, biochemical, fluorescence, plate reader and imaging, cherry-picks (AID 493231).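 Also: more negative values mean stronger inhibition of the acylase.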 To be noted: purified PvdQ acylase, fluorogenic substrate; series mostly up to 10 µM.

Each structure is given as a SMILES string. Measured potencies and affinities stand elsewhere. Active and inactive are the calls of the source. No rule for the calls is given here.

Acyl-homoserine lactone acylase PvdQ (Pseudomonas aeruginosa (strain ATCC 15692 / DSM 22644 / CIP 104116 / JCM 14847 / LMG 12228 / 1C / PRS 101 / PAO1)), sequence (Q9I194 whole entry, looked up): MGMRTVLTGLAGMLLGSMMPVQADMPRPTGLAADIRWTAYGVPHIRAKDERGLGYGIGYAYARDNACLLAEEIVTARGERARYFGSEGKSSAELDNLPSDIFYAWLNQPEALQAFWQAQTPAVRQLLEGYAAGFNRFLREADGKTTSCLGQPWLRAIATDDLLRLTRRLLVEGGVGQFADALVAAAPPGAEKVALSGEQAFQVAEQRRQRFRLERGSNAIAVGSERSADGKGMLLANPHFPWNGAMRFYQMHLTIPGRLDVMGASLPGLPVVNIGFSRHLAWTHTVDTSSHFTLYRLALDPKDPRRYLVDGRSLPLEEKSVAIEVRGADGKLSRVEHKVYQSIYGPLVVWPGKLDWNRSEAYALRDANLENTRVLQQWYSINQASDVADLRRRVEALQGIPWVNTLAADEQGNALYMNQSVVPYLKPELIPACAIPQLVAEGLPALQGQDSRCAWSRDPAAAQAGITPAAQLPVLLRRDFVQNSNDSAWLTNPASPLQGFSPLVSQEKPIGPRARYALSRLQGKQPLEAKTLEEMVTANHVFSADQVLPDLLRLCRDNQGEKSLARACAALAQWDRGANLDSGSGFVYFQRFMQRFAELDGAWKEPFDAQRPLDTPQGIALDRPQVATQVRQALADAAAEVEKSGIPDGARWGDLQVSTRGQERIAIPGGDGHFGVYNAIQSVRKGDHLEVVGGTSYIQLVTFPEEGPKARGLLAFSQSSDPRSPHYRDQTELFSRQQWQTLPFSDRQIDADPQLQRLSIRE

In the case of `CC(=O)N/N=C/c1c(C)[nH]n(-c2ccccc2)c1=O`, the compound was classed as inactive.

With `C=CCC1S/C(=N/N=C/c2cccs2)NC1=O` (configuration not stated), the outcome was inactive. The same measure for `S=C(NCc1ccc2c(c1)OCO2)Nc1ccc2nsnc2c1`: “inactive”; for `N#C/C(C(=S)Nc1ccccc1)=C1/NN=C(N2CCOCC2)N1c1ccccc1`: “inactive”; for `CC(Sc1nnc(-c2ccccc2F)n1C)C(=O)NC1CCCCC1` (configuration not stated): “inactive”. For `COc1ccc(-c2onc3ccc(Br)cc23)cc1` the value was “inactive”; for `O=C(COC(=O)/C=C/c1cccc(Br)c1)NC1CCCCCC1`, “inactive”; for `O=C(CCc1c[nH]c2ccccc12)N/N=C/c1ccc2c(c1)OCO2`, “inactive”. For `c1ccc2sc(-c3ccc4c(c3)OCO4)nc2c1` the value was “inactive”; for `COc1ccc(OC2CCN(S(=O)(=O)c3ccc(OC)c(OC)c3)CC2)cc1`, “inactive”. On to `O=C1N(c2ccccc2)C[C@@H]2C[C@@H](c3cc4ccccc4o3)N3CCC[C@@]123`, for which the compound was called inactive.

Consider `COc1ccc(C(=O)N/N=C/c2ccc(OC)c(CN3CCCc4ccccc43)c2)cc1`, for which the compound was classed as inactive. For `CN(C)C(=O)Nc1ccccc1` the value was “inactive”; for `C/C(CCC1CC(C)OC1=O)=N/Nc1nc(-c2ccccc2)cs1` (configuration not stated), “inactive”; for `C(=C\c1nnc(-c2cccs2)o1)/c1ccccc1`, “inactive”. `Cc1ccccc1NC(=O)Cn1nc(-c2ccccc2)nc1-c1ccccc1`: the outcome was inactive. The same measure for `COc1ccc2cc(C)c3nnc(SCC(=O)Nc4cc(OC)c(OC)cc4C(=O)O)n3c2c1`: “inactive”; for `CSCCC(NC(=O)c1ccc([N+](=O)[O-])cc1Cl)C(=O)OCC(=O)N(C)C` (configuration not stated): “inactive”; for `CCOC(=O)c1[nH]c2c(c1C)C(=O)CC(c1ccco1)C2` (configuration not stated): “inactive”. For `NC(=O)COC(=O)c1ccc(-c2ccccc2)cc1` the value was “inactive”. The same measure for `N#Cc1cc([N+](=O)[O-])ccc1Oc1cccc(/C=N/NC(=O)c2ccc(Cl)cc2)c1`: “inactive”. As for `O=C1CCCN=C(Nc2ccc(F)c(Cl)c2)S1`, the call was inactive. For `CCCN(c1nc(C)cc(OC)n1)S(=O)(=O)c1ccccc1` the value was “inactive”; for `CCOc1ccc(NC(=S)NCc2cccnc2)cc1`, “inactive”; for `O=C1CCC(=O)N1CCSC(=S)N1CCSCC1`, “inactive”. For the compound `COc1ccccc1N(CC(O)Cn1ccnc1C)S(=O)(=O)c1ccccc1` (configuration not stated), the outcome was inactive. In the case of `CN(C)CCN(C(=O)C1=COCCO1)c1nc2ccc(Cl)cc2s1`, the call was inactive. `N#Cc1cc([N+](=O)[O-])ccc1Oc1cccc(/C=N/NC(=O)c2cccc(Cl)c2)c1`: the compound was called inactive. For the compound `Cc1ccc(O)c(NC(=S)NC(=O)/C=C/c2ccco2)c1`, the call was inactive. `O=C(CCCN1C(=O)/C(=C/c2ccccc2)SC1=S)Nc1ccccc1O`: the call was inactive. With `COC(=O)c1sccc1N/N=C/c1ccc(OC)c(OC)c1OC`, the result was inactive. For `CC[N+](CC)(CC)C/C=C/CN1CCCCC1` the value was “inactive”. For `O=C(/C=C/c1ccc(Cl)c([N+](=O)[O-])c1)c1ccc(O)cc1` the value was “inactive”.

As for `CCOC(=O)C(Oc1ccc(=O)[nH]n1)C(C)=O` (configuration not stated), the outcome was inactive. For `CNC(=S)N/N=C/c1cc(C)n(-c2ccc(Cl)c(Cl)c2)c1C` the value was “inactive”; for `Cc1ccc2nc(-c3ccc(NS(=O)(=O)c4ccc(F)cc4)cc3)sc2c1`, “inactive”; for `CN(c1ccc(C(=O)NC2CC3CCC2C3)cc1)S(C)(=O)=O` (configuration not stated), “inactive”.

As to `COc1ccc(OCCSc2nc3ccccc3n2CCC(=O)O)cc1`, the call was inactive. The same measure for `N#C/C(=C\c1ccc([N+](=O)[O-])cc1)c1ccccn1`: “inactive”. As to `Cc1ccc(N(c2ncnc(N)c2[N+](=O)[O-])C2CCCCC2)cc1`, the compound was classed as inactive.

For the compound `COc1cccc(Nc2nc(Nc3ccc(Cl)c(C(=O)O)c3)nc(C)c2[N+](=O)[O-])c1`, the result was inactive. Take `OC(CN1CCOCC1)Cn1c(-c2cccc(Cl)c2)nc2ccccc21` (configuration not stated): the outcome was inactive. `O=C(Nc1cccc(NC(=O)c2sc3ccccc3c2Cl)c1)c1ccco1`: the result was inactive. For the compound `O=C(Nc1cccc(Br)c1)c1ccc2c(c1)SC1=NS(=O)(=O)CCN12`, the compound was classed as inactive. For the compound `CC(=O)Nc1nc(-c2ccc(Cl)cc2)ns1`, the compound was classed as inactive. Consider `Cc1ccsc1C(=O)NCCC(c1ccccc1)c1ccccc1`, for which the compound was called inactive. The same measure for `O=C(O)c1cccc(CN2C(=O)c3ccccc3C2=O)c1`: “inactive”. The same measure for `O=C(NCCCn1ccnc1)c1nn2c(C(F)(F)F)cc(-c3ccccc3)nc2c1Cl`: “inactive”.

On to `COc1ccc(Cl)c(NCCC(=O)O)c1`, for which the result was inactive. For the compound `O=C(Nc1nc2cc3c(cc2s1)OCO3)C1=COCCO1`, the compound was called inactive. The same measure for `COc1ccc(Cl)cc1C(=O)Nc1ccc(N(C)C(C)=O)cc1`: “inactive”; for `Cc1cccc(Nc2nnc(SCC(=O)c3c(N)n(C4CC4)c(=O)[nH]c3=O)s2)c1`: “inactive”.

(Values after PubChem BioAssay AID493231 (Broad Institute, 2011).)
